Measurements reported in PubChem BioAssay AID624206 (National Center for Advancing Translational Sciences (NCATS), 2012).
Active and inactive are the calls of the source. The call rests on the fitted dose curve; in most records, active means well fitted curve in the direction sought with a large enough effect; inconclusive means small, poorly fitted or top-dose-only effect, or another doubt; inactive means no such curve, though single readings can be large or run the other way.

Experiment: Quantitative high throughput screen to test cell viability of anti-malarial compounds targeting the delayed death phenotype.
Details: HepG2 viability, CellTiter-Glo luminescence, 48 h
Excerpt: NIH Molecular Libraries Probe Production Network [MLPCN] NIH Chemical Genomics Center [NCGC] MLPCN Grant: R21 NS059500 Assay Provider: David Fidock and Eric Ekland, Columbia University The goal of this screen is to measuer the cytoxoxicity (against HepG2 cell line) of a set of anti-malarial compounds that target the delayed death pheonotype, by inhibiting the development of the apicoplast in the malarial parasite Plasmodium falciparum (described below) The biochemical processes that make this organelle essential for erythrocytic stage parasites are not well understood. However, antibiotics, such as azithromycin and tetracycline, which target the apicoplast translational machinery, have a potent antimalarial effect. […] We have developed a cell-based assay that measures parasite growth based on the expression of an integrated copy of a firefly luciferase reporter. To detect small molecules that cause this 'delayed death' phenotype, erythrocytes infected with the luciferase-expressing parasites were incubated with compounds for either one or two generations, corresponding to 48 and 96 hours, respectively. Compounds that inhibit parasite growth in the second generation, but not the first, should be enriched in antimalarials that target the apicoplast. Growth inhibition is detected by a decrease in luciferase activity
Cells were plated at a density of 2000 cells/well/5uL in 1536 well white tissue culture plate with culture medium. Triplicate plates were prepared. Plates were incubated at 37C, 5% CO2 for 5 hours and then 23nL of compounds and positive control were transferred to the assay plates. Tetraoctylammonium bromide was added as a positive control. Plates were then incubated at 37C, 5% CO2 for 48 hours. 5 uL of CellTitler-Glo buffer was added to each well and then incubated for 30 min at room temperature. Luminescence was measured using ViewLux (1 second, slow, 2X).

Row | SMILES | max response
1 | Cc1ccc(CN2CCC(n3nccc3NC(=O)c3ccccc3C)CC2)o1 | 13.2% (inactive)
2 | Cc1sc2nc[nH]c(=O)c2c1-c1ccc(Cl)cc1 | 3.87% (inactive)
3 | CN(C)c1ccc(CN(C(=O)c2ccccc2Br)C2CCS(=O)(=O)C2)cc1 (stereo not given) | 14.8% (inactive)
4 | COc1ccc(NC(=S)N2CCC(Cc3ccccc3)CC2)cc1OC | 0.57% (inactive)
5 | CC(C)C(=O)NCCSc1c[nH]c2ccccc12 | -11.2% (inactive)
6 | Cc1c(F)c(N2CCNC(C)C2)cc2c1c(=O)c(C(=O)O)cn2C1CC1 (stereo not given) | 12.4% (inactive)
7 | CCc1nc(SCC(=O)Nc2ccc(N(C)C)cc2)n[nH]1 | 1.4% (inactive)
8 | Brc1cccc(OCCCCN2CCCCC2)c1 | -6.02% (inactive)
9 | CCOC(=O)c1ccc2c(c1)n(CC)c(/C=C/N(C)c1ccccc1)[n+]2CC | -1.94% (inactive)
10 | COc1ccc(NC(=O)NC2CCCCCCC2)c(OC)c1 | -2.67% (inactive)
11 | CO[C@H]1[C@H](O[C@H]2O[C@@H](C)[C@@H](O[C@@H]3C[C@](C)(O)[C@H](O)[C@H](C)O3)[C@@H](N(C)C)[C@@H]2O)[C@@H](CC=O)C[C@@H](C)[C@@H](O[C@H]2CC[C@H](N(C)C)[C@H](C)O2)/C=C\C=C/C[C@@H](C)OC(=O)C[C@H]1O | 5.01% (inactive)
12 | O=C(c1ccc([N+](=O)[O-])cc1)n1nc(-c2ccccc2)nc1NCc1ccc(F)cc1 | 17.5% (inactive)
13 | COc1ccc(CNC(=O)C2CCC(CNS(=O)(=O)c3cccc4cccnc34)CC2)cc1 (stereo not given) | 4.48% (inactive)
14 | O=C(Nc1ccccc1N1CCOCC1)c1cccc(S(=O)(=O)N2CCOCC2)c1 | 0.827% (inactive)
15 | CO[C@@H]1[C@@H](OC2OC(C)C(OC3CC(C)(O)C(OC(=O)CC(C)C)C(C)O3)C(N(C)C)C2O)[C@@H](CC=O)C[C@@H](C)C(=O)/C=C\C2O[C@H]2C[C@@H](C)OC(=O)C[C@H]1OC(C)=O (stereo not given in full) | 14.6% (inactive)
16 | CCOc1ccc(NC(=O)C[n+]2ccc(N(C)C)cc2)cc1 | 8.12% (inactive)
17 | CCCc1cc(=O)oc2cc(OC(C)C(=O)NCc3ccccn3)c(Cl)cc12 (stereo not given) | 11.2% (inactive)
18 | c1csc(CNc2ncnc3nc[nH]c23)c1 | 12.9% (inactive)
19 | CCOc1ccc(C(=O)Nc2ccc(N3CCN(C)CC3)cc2)cc1 | 8.06% (inactive)
20 | CC1=Nc2cc(C(=O)N3CCCC3)ccc2Sc2ccc(C)cc21 | 5.45% (inactive)

Row | SMILES | max response
21 | CCCc1c(CC)c(=N)c2ccccc2n1C | 13.6% (inactive)
22 | O=C(CNC(=O)C1CCCCC1)OC(C(=O)c1ccccc1)c1ccccc1 (stereo not given) | 20.4% (inactive)
23 | CCCCOc1ccc(N2C(N)=NC(N)=NC23CCCCC3)cc1 | -12% (inactive)
24 | N#Cc1cccc(NC(=O)Cn2c3[n+](c4ccc(C(F)(F)F)cc42)CCCCC3)c1 | 14.7% (inactive)
25 | COc1ccc(Nc2nnc(-c3ccc(C)cc3)c3ccccc23)cc1C(=O)N1CCCCC1 | -6.06% (inactive)
26 | CCCCN(CCCNC(=O)c1ccc(CS(=O)(=O)c2ccc(OC)cc2)o1)Cc1ccccc1 | -1.11% (inactive)
27 | O=C(CSc1ccc(-c2cccnc2)nn1)Nc1ccccc1C(F)(F)F | 0.59% (inactive)
28 | CCCCN(CCCNC(=O)C1CCN(C(=O)c2cc3sccc3n2C)CC1)Cc1ccccc1 | 0.234% (inactive)
29 | COc1ccc2c(ccc[n+]2CC(=O)c2ccccc2)c1 | 5.11% (inactive)
30 | COc1ccccc1N1CCN(CCC(=O)Nc2ccc(F)cc2)CC1 | 6.7% (inactive)
31 | COc1cccc(CN2CCN(c3nc4nonc4nc3N3CCCCC3)CC2=O)c1 | 15.7% (inactive)
32 | CCC(=O)OC1C(N(C)C)CC(C)O[C@H]1O[C@H]1[C@H](C)[C@@H](O[C@H]2CC(OC)[C@@H](O)C(C)O2)[C@H](C)C(=O)O[C@@H](CC)[C@](C)(O)[C@@H](O)[C@H](C)C(=O)[C@@H](C)C[C@]1(C)O (stereo not given in full) | 10.5% (inactive)
33 | CC(=O)NC[C@@H]1CN(c2ccc(N3CCOCC3)c(F)c2)C(=O)O1 | 12.4% (inactive)
34 | Cc1ccc(-n2c(-c3ccc(Cl)cc3)c[n+]3c2CCC3)cc1 | -10.3% (inactive)
35 | CCOc1ccc(S(=O)(=O)Nc2cc(S(=O)(=O)N(CC)CC)ccc2N2CCCC2)cc1 | -26.9% (inactive)
36 | CCN(CC)C(=O)COc1coc(CN2CCN(c3cccc(Cl)c3)CC2)cc1=O | 3.88% (inactive)
37 | Cc1ccc(S(=O)(=O)Nc2ccc(C(=O)Nc3ccncc3)cc2)cc1 | 5.11% (inactive)
38 | COc1ccc(C(=O)N2CCN(S(=O)(=O)c3ccc(C)cc3C)CC2)cc1OC | -11.6% (inactive)
39 | CN(C)S(=O)(=O)c1cc(NC(=O)C2=COCCO2)ccc1Cl | 13.5% (inactive)
40 | COc1ccc2cc3cc(C(=O)Nc4ccc5c(c4)OCO5)oc3nc2c1 | -29.2% (inactive)
